Rows were chosen to be rich in hits. Some 3.4% of all compounds tested hit in one or more screens of this group.
PLC-beta3 inh – human PLC-beta3 inhibitors, primary screen, biochemical, fluorescence | 1-phosphatidylinositol 4,5-bisphosphate phosphodiesterase beta-3 (Homo sapiens), Q01970 | inhibition, % at 12.2 µM | Purified PLC-beta3, fluorogenic substrate | AID 720704, 2013 | actives 0.18% (n = 370,000); in the data active = inhibition above about 11%;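 note: 0% = median of compound wells on plate and 100% = full blocker control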
ADAM10 inh – human ADAM10 inhibitors, primary screen, biochemical, QFRET, HTS. recombinant ADAM10, EDANS/DABCYL FRET peptide cleavage, 3 h. Disintegrin and metalloproteinase domain-containing protein 10 (Homo sapiens), O14672. AID 720582, 2013. inhibition, % at 7 µM. actives 0.62% (n = 370,000);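 active = inhibition above a per-campaign cutoff equal to the mean of compounds falling between control-based bounds plus 3 SD, cut at about 20% in these data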;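 note: 0% = DMSO wells while the 100% control is not disclosed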
KLK7 zymogen act – proKLK7 zymogen activators, primary screen, biochemical, fluorescence intensity; purified proKLK7, EDANS-DABCYL substrate fluorescence; 100% is mature enzyme control, 0% vehicle; activation, % at 7 µM; actives 0.9% (n = 370,000); AID 652039, 2013;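 active = activation above the mean of all tested compounds plus 3 SD, computed per campaign excluding outliers beyond control limits, cut at about 13% in these data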
PLCg1 inh – PLC-gamma1 enzyme inhibitors, primary screen, biochemical, fluorescence, purified enzyme. 1-phosphatidylinositol 4,5-bisphosphate phosphodiesterase gamma-1 (Homo sapiens), P19174. AID 720700, 2013. actives 0.84% (n = 370,000). fluorogenic substrate. inhibition, % at 12.2 µM; in the data active = inhibition above about 9.5%
Target sequence (P19174 whole entry, looked up): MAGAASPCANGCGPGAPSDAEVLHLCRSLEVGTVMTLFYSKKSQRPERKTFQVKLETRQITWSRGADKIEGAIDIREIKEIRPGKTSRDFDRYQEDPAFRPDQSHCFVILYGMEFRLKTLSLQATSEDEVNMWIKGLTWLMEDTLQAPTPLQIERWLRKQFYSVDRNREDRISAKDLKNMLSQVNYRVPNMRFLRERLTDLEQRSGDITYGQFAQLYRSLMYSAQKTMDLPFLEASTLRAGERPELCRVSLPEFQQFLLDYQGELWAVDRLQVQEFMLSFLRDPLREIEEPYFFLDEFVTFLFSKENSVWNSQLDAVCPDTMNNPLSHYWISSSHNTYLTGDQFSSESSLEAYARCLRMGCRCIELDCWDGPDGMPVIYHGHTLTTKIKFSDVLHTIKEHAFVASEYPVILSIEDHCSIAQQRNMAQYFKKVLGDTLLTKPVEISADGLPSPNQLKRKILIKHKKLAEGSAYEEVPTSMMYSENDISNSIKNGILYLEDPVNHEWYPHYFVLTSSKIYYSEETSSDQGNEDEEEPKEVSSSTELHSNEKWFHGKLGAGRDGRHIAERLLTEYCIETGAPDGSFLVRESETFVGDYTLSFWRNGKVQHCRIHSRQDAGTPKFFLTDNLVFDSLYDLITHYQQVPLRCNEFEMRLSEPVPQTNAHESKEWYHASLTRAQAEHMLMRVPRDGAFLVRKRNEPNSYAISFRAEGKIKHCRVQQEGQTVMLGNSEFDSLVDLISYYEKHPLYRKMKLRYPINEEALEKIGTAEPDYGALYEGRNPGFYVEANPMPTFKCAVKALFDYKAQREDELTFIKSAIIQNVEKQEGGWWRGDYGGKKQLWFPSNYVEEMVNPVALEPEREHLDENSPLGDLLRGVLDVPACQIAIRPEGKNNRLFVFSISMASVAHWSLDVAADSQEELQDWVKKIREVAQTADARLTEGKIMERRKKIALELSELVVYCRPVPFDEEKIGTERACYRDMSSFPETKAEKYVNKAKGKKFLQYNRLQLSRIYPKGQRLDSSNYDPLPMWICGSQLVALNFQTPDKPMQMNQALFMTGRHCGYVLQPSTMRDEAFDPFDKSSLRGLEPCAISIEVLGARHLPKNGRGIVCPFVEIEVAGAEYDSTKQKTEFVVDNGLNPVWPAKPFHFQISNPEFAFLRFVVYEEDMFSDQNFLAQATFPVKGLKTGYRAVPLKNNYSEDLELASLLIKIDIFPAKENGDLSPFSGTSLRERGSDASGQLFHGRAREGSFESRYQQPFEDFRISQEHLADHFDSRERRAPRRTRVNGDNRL
HGIII-sPLA2 inh – human group III sPLA2 inhibitors, primary screen, biochemical, QFRET, BODIPY PC-A2 liposome substrate. QFRET BODIPY PC-A2 liposome hydrolysis, fluorescence. inhibition, % at 12.2 µM. actives 0.56% (n = 370,000);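 active = inhibition above mean plus 3 SD of compounds lying within the high and low control bounds, cut at about 19% in these data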;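 note: 0% = median of test compound wells and 100% = no enzyme DMSO wells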
ADAM17 inh – ADAM17 inhibitors, primary screen, biochemical, QFRET | AID 720648, 2013 | recombinant ADAM17, EDANS/DABCYL FRET peptide cleavage | inhibition, % at 6.95 µM | actives 0.83% (n = 370,000) | Disintegrin and metalloproteinase domain-containing protein 17 (Homo sapiens), P78536;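 active = inhibition above the mean of compounds lying between control limits plus 3 SD, set per campaign, cut at about 8.5% in these data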;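 note: 0% = DMSO-only wells as the low control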
proKLK7 act conf – proKLK7 zymogen activators, confirmation, biochemical, fluorescence intensity, triplicate; activation, % at 7 µM; shares compounds with KLK7 zymogen act; actives 68% (n = 3,200); purified proKLK7, EDANS-DABCYL substrate fluorescence; scaled: vehicle 0, mature enzyme 100; AID 686949, 2013;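 active = activation, as change over the incubation, above the mean of all tested compounds plus 3 SD, cut at about 13% in these data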
EDANS interfere – EDANS-DABCYL substrate optical interference, artefact control for kallikrein-7 zymogen activator project, biochemical, fluorescence intensity, high throughput. shares compounds with KLK7 zymogen act. actives 80% (n = 3,200). no enzyme, 4 h; solvent 0%, active enzyme control 100%. activation, % at 7 µM;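 active = activation above the all-compound mean plus 3 SD, ignoring values outside control-based bounds, cut at about 4.8% in these data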;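 note: value is the 4 h activation minus the activation read at time zero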
The depositor's hits bear a star.

Screening COc1ccc(OCCC(=O)OCC(=O)Nc2cccc(S(=O)(=O)N3CCOCC3)c2)cc1 returned PLC-beta3 inh 1.1, ADAM10 inh 4.8, KLK7 zymogen act 0.1, PLCg1 inh 2.6, HGIII-sPLA2 inh -13.0 and ADAM17 inh 1.9.
Screening CC(C)[C@H](NC(=O)c1ccc(Cl)cc1Cl)C(=O)N1CCC[C@H]1C(=O)NCCc1ccccc1Cl returned PLC-beta3 inh 3.0, ADAM10 inh -2.9, KLK7 zymogen act 0.2, PLCg1 inh -0.6, HGIII-sPLA2 inh -4.2 and ADAM17 inh -0.8.
Cc1cc(NC(=O)CC2Oc3ccccc3NC2=O)ccc1Br (stereo not drawn) was read as PLC-beta3 inh -0.7, ADAM10 inh 2.3, KLK7 zymogen act -0.1, PLCg1 inh -0.5, HGIII-sPLA2 inh -11.9 and ADAM17 inh -2.4.
Screening CCCN(CCC)CCNC(=O)CCC(=O)Nc1ccc2nc(N3CCN(C)CC3)cc(C)c2c1 returned PLC-beta3 inh inactive, ADAM10 inh inactive, KLK7 zymogen act 25.2*, PLCg1 inh inactive, HGIII-sPLA2 inh 12.5, ADAM17 inh inactive, proKLK7 act conf 120.3* and EDANS interfere 121.2*.
Screening CCOc1cc2c(cc1/C=C/C(=O)O)OC(C)C2 (stereo not drawn) returned PLC-beta3 inh inactive, ADAM10 inh inactive, KLK7 zymogen act 61.8*, PLCg1 inh inactive, HGIII-sPLA2 inh 0.2, ADAM17 inh inactive, proKLK7 act conf 72.4* and EDANS interfere 69.2*.
`Cc1cc(=O)oc2cc3c(cc12)OCO3` gave PLC-beta3 inh inactive, ADAM10 inh inactive, KLK7 zymogen act 35.8*, PLCg1 inh inactive, HGIII-sPLA2 inh 7.3, ADAM17 inh inactive, proKLK7 act conf 66.5* and EDANS interfere 74.3*.
`CCCCn1c(=O)nc2n(-c3ccccc3C)c3ccccc3cc-2c1=O` gave PLC-beta3 inh -82.1, ADAM10 inh -219.1, KLK7 zymogen act 2.1, PLCg1 inh -81.4, HGIII-sPLA2 inh -2.9 and ADAM17 inh -55.6.
For COCC(=O)N(C)[C@H]1C[C@H]2c3[nH]c4ccccc4c3CCN2C(=O)[C@H]1[C@H](C)O the results were PLC-beta3 inh inactive, ADAM10 inh inactive, KLK7 zymogen act 26.9*, PLCg1 inh inactive, HGIII-sPLA2 inh 4.7, ADAM17 inh -242.4, proKLK7 act conf 39.6* and EDANS interfere 41.8*.
`Cc1cc(NCCOCCO)n2c(nc3ccccc32)c1C#N` gave PLC-beta3 inh inactive, ADAM10 inh inactive, KLK7 zymogen act 48.2*, PLCg1 inh inactive, HGIII-sPLA2 inh -1.2, ADAM17 inh inactive, proKLK7 act conf 85.4* and EDANS interfere 92.4*.
For COc1cccc(N2CC(=O)N(NC(=O)c3sc4nc(C)cc(C)c4c3N)CC2=O)c1 the results were PLC-beta3 inh inactive, ADAM10 inh inactive, KLK7 zymogen act 56.3*, PLCg1 inh inactive, HGIII-sPLA2 inh 2.4, ADAM17 inh -282.2, proKLK7 act conf 15.9* and EDANS interfere 21.6*.
For COc1ccc(S(=O)(=O)N2CCCCCC2)cc1NC(=O)Cc1cc(OC)c(OC)c(OC)c1 the results were PLC-beta3 inh -0.3, ADAM10 inh -1.4, KLK7 zymogen act -0.1, PLCg1 inh -2.5, HGIII-sPLA2 inh -9.9 and ADAM17 inh -1.3.
Screening Cc1ccc(N2C(=O)C3C4C=CC(C4)C3C2=O)cc1C (stereo not drawn) returned PLC-beta3 inh 1.6, ADAM10 inh -1.3, KLK7 zymogen act 0.4, PLCg1 inh 0.3, HGIII-sPLA2 inh -4.2 and ADAM17 inh -0.3.
CCCCn1nc(C(=O)Oc2ccc3c(C)cc(=O)oc3c2)c2ccccc2c1=O was read as PLC-beta3 inh inactive, ADAM10 inh inactive, KLK7 zymogen act 45.4*, PLCg1 inh inactive, HGIII-sPLA2 inh 1.0, ADAM17 inh inactive, proKLK7 act conf 64.0* and EDANS interfere 69.0*.
Screening CCOC(=O)C1=C(C)N(c2ccccc2)C(=O)/C1=C\c1cccs1 returned PLC-beta3 inh -1.4, ADAM10 inh -1.6, KLK7 zymogen act -0.1, PLCg1 inh 0.8, HGIII-sPLA2 inh -3.5 and ADAM17 inh -3.1.
For Cc1ccc(C(=O)C2CCN(CC(=O)NCc3cccs3)CC2)cc1 the results were PLC-beta3 inh -2.6, ADAM10 inh -4.2, KLK7 zymogen act 0.9, PLCg1 inh -4.1, HGIII-sPLA2 inh -5.9 and ADAM17 inh -0.9.
`O=S(=O)(c1ccccc1C(F)(F)F)N1CCC(n2cnc3ccccc32)CC1` gave PLC-beta3 inh 1.9, ADAM10 inh 3.9, KLK7 zymogen act -0.5, PLCg1 inh -1.1, HGIII-sPLA2 inh -13.2 and ADAM17 inh -2.0.
Screening CC1Nc2ccccc2C(=O)N1NS(=O)(=O)c1ccccc1 (stereo not drawn) returned PLC-beta3 inh -110.9, ADAM10 inh -178.5, KLK7 zymogen act 21.4*, PLCg1 inh -85.5, HGIII-sPLA2 inh -3.6, ADAM17 inh -60.8, proKLK7 act conf 4.4 and EDANS interfere 4.5*.
`COc1cc2c(cc1/C=C/C(=O)O)OC(C)C2` (stereo not drawn) gave PLC-beta3 inh inactive, ADAM10 inh inactive, KLK7 zymogen act 63.9*, PLCg1 inh inactive, HGIII-sPLA2 inh -2.4, ADAM17 inh inactive, proKLK7 act conf 64.4* and EDANS interfere 74.0*.
For NC(Cc1ccc(O)cc1)C(=O)NN=Cc1ccccc1O (stereo not drawn) the results were PLC-beta3 inh -43.1, ADAM10 inh -33.5, KLK7 zymogen act -53.2, PLCg1 inh -33.8, HGIII-sPLA2 inh -3.2 and ADAM17 inh -9.3.
COc1ccc(OC)c(NC(=O)c2cc3n(n2)C(C(F)(F)F)CC(c2ccc4c(c2)OCO4)N3)c1 (stereo not drawn) was read as PLC-beta3 inh -16.5, ADAM10 inh 14.6, KLK7 zymogen act -1.1, PLCg1 inh -9.8, HGIII-sPLA2 inh -1.9 and ADAM17 inh 8.0.

Assay outcomes (PubChem BioAssay)
